This is a sample that favours compounds with a hit; in the whole collection about 6.6% have one here.
Bead autofluor: compound fluorescence in toxin protease inhibitor counterscreen; compound autofluorescence counterscreen, microsphere flow cytometry; hits give high values; fluorescence intensity (test concentration not listed); actives 3.1% (n = 360,000); AID 624483; in the data active = fluorescence intensity above about 16000; inconclusive = no clear call, values can overlap the other calls
BoNT-F LC inh: blocks Botulinum neurotoxin F light chain protease | actives 0.22% (n = 360,000) | inhibition, % at 10 µM | AID 588497 | Multiplex microsphere protease cleavage assay, flow cytometry; in the data active = inhibition above about 35%, passing the limit was not always enough; inconclusive = no clear call, values can overlap the other calls; also: plate controls were buffer without enzyme for full effect and enzyme alone for no effect
Mtb FBA inh: inhibitors of M. tuberculosis fructose-bisphosphate aldolase | purified M. tuberculosis FBA, fluorescence read-out | inhibition, % at 1 µM | actives 2.3% (n = 360,000) | AID 588726; in the data active = inhibition above about 27%;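 also: 0% = vehicle and 100% = reference inhibitor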
Target sequence (P9WQA3 whole entry, looked up): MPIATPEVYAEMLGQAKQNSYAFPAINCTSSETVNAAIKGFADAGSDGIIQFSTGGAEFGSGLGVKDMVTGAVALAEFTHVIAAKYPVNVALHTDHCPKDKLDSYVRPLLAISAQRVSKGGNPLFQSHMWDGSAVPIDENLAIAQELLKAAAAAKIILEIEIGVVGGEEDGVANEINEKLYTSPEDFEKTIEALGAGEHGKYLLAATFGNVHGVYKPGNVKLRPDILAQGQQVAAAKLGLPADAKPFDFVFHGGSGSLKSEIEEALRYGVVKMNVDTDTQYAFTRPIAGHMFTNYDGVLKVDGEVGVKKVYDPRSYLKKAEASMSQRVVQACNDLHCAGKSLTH
GDH-TPI inh: inhibits GDH-TPI coupling enzymes, artifact for Mtb FBA screen; inhibition, % at 4.8 µM; GDH-TPI coupled enzyme counterscreen, NADH absorbance; actives 1.2% (n = 360,000); AID 588335; in the data active = inhibition above about 30%;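 also: 0% = DMSO wells and 100% = wells lacking the enzyme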
Anthrax LF inh2: anthrax lethal factor protease inhibition. P15917. multiplex microsphere protease cleavage assay, LF. inhibition, % at 10 µM. actives 0.12% (n = 360,000). AID 588501; also: plate controls were buffer without enzyme for full effect and enzyme alone for no effect
BoNT-A LC inh2: blocks Botulinum neurotoxin A light chain protease; multiplex microsphere protease substrate cleavage, flow cytometry; inhibition, % at 10 µM; actives 0.17% (n = 360,000); AID 588499; also: plate controls were buffer without enzyme for full effect and enzyme alone for no effect
An asterisk follows results filed as active; u = inconclusive; x = not tested or not shown; + = active, no number. Rule as the data show it, unless noted: active = inhibition above about 30%; inconclusive = no clear call, values can overlap the other calls; inactive = below that.

SMILES	Bead autofluor	BoNT-F LC inh	Mtb FBA inh	GDH-TPI inh	Anthrax LF inh2	BoNT-A LC inh2
COc1ccccc1C(=O)NC(=O)CSc1ccc(C)c(C)c1	3981	0.1	-1.9	-3.5	-0.1	0.5
COc1ccccc1NC(=O)Cn1c(C)nc2c(sc(=S)n2Cc2ccco2)c1=O	5410	0.6	0.6	31.7*	-2.9	-0.5
Cc1ccc(S(=O)(=O)N(CC(=O)NCc2ccccn2)c2ccc(Cl)cc2)cc1	5291	7.9	1.4	-5.2	1.1	2.1
N#C/C(=N\Nc1c(Cl)cccc1Cl)C(=O)NN	9243	-1.0	-11.8	32.3*	3.6	2.1
CC(C)(C)OC(=O)NCC(=O)Oc1cc2oc(=O)cc(-c3ccccc3)c2cc1Cl	2143	1.4	26.1	12.9	-1.5	0.6
Nc1ccn(CC(=O)NCCNc2ccc([N+](=O)[O-])cn2)c(=O)n1	3253	7.4	2.8	32.8*	-0.2	0.2
O=C(OCCN1C(=O)c2cccc3c(N4CCOCC4)ccc(c23)C1=O)c1ccccc1Cl	3728	8.0	1.2	-0.7	15.0	37.4*
Cc1ccc(OC[C@H](O)[C@H](C)NC(C)C)c2c1CCC2	5708	-1.5	-1.9	-11.9	-5.8	-0.7
CN1CCN(c2ccccc2NC(=O)COc2ccc(Cl)cc2)CC1	6060	-16.9	-0.3	2.8	-2.3	-3.8
CCOc1cc(-c2noc(CCC(=O)NC3CCCCC3)n2)ccc1OC	3979	-5.0	-2.5	-3.5	-12.4	-3.1
O=C(N/N=C/c1ccsc1)c1cc(-c2cccs2)nc2ccccc12	2310	2.2	5.0	3.0	4.2	0.3
COc1cccc(CNC(=O)[C@@H]2CCCN2C(=O)[C@@H]2CCCN2C(=O)c2cccc3ccccc23)c1	5587	-6.1	x	x	-5.9	-0.2
COC(=O)C(O)(CC(=O)Nc1ccc(C)c(F)c1)C(F)(F)F (stereo unspecified)	16452*	15.0	-4.0	-13.6	2.4	u
CCCn1c(SC(C)C(=O)NC2CCCC2)n[nH]c1=O (stereo unspecified)	x	x	0.7	7.4	x	x
CCC(=O)N1CCCC(C)(C(=O)Nc2ccc3scnc3c2)C1 (stereo unspecified)	3459	3.1	0.3	-4.6	-6.7	0.2
COc1ccc(NC(=O)C2CCCO2)cc1 (stereo unspecified)	4246	-7.1	-1.7	-5.0	-3.3	1.2
O=C(C[n+]1cc[nH]c1)c1ccc(Cl)cc1	3972	-17.0	-4.6	5.5	-5.4	-1.5
CCOC(=O)N1CCC(NC(=O)c2ccc3c(c2)N(CC)CCS3)CC1	5999	-0.1	73.4*	2.4	-7.0	-0.2
CN(C)C(CNC(=O)CSc1nc2ccccc2c(=O)n1Cc1ccco1)c1ccccc1 (stereo unspecified)	5999	2.7	7.1	-3.5	-1.5	0.8
CCOC(=O)CC(NS(=O)(=O)c1ccc(OC)c(C)c1)c1cccc([N+](=O)[O-])c1 (stereo unspecified)	2478	-0.7	1.1	-0.4	-0.4	0.1
CC(Sc1ccccc1F)C(=O)Nc1ccc2c(c1)OCCO2 (stereo unspecified)	8060	-8.3	-3.3	1.8	-1.0	-2.3
O=[N+]([O-])c1ccc(/C=C/C2=NN(c3ccccc3)C(c3ccco3)C2)cc1 (stereo unspecified)	34435*	66.3*	-2.6	4.1	39.8*	56.7*
COc1nc(NCCc2ccc(OC)c(OC)c2)nc(OC)n1	3369	21.8	-0.1	9.0	-0.5	1.9
COc1ccc(-c2c(S(=O)(=O)c3ccccc3)cnn2-c2ccccc2)cc1	21873*	-0.6	0.0	1.3	-1.7	1.2
Cc1c2c(nc3c(C(=O)NC4CC4)cnn13)CCCC2	21129*	5.5	0.9	0.6	-6.7	4.7
SMILES	Bead autofluor	BoNT-F LC inh	Mtb FBA inh	GDH-TPI inh	Anthrax LF inh2	BoNT-A LC inh2
COC(=O)c1ccc(C(=O)OC)c(NC(=S)N2CCN(c3ccccn3)CC2)c1	4259	-5.4	21.9	0.0	-2.6	0.0
COc1ccc(CN2CCN(c3cccc(C)c3C)CC2)cc1OC	17421*	9.5	1.4	-7.0	-13.7	5.9
COC(=O)c1ccc(OCC(=O)c2ccc(O)cc2O)cc1	24431*	-5.1	-1.2	17.8	-1.1	-2.8
COCCN(C(=O)COC(=O)/C=C/c1ccc2c(c1)OCO2)c1c(N)n(Cc2ccccc2)c(=O)[nH]c1=O	5714	-0.9	0.0	11.5	-3.8	-2.3
COc1ccc(-c2nc3n(c2C)CCC3)cc1	5159	u	-2.0	3.4	6.3	-1.2
CC1C(c2ccccc2)N(C)C(c2ccccc2)C(C)C1(O)C#Cc1ccccc1 (stereo unspecified)	7183	-1.1	-4.5	10.9	-8.1	-0.1
